Measurements reported in PubChem BioAssay.

What was measured:
[1] = target: Tumor necrosis factor receptor superfamily member 10B (Homo sapiens) (UniProt O14763); experiment: caspase-8 TRAIL sensitization, hit retest, confirmation, cell-based, NB7+caspase-8, with/without TRAIL, luminescence panel (AID 651596); details: NB7 neuroblastoma + caspase-8, TRAIL sensitization, luminescence viability, with TRAIL, mean of runs, at 10 µM, stronger effect = higher value
[2] = as above; details: NB7 neuroblastoma + caspase-8, without TRAIL, luminescence viability, without TRAIL, mean of runs, at 10 µM

Chain of Tumor necrosis factor receptor superfamily member 10B (Homo sapiens) (O14763 whole entry, looked up): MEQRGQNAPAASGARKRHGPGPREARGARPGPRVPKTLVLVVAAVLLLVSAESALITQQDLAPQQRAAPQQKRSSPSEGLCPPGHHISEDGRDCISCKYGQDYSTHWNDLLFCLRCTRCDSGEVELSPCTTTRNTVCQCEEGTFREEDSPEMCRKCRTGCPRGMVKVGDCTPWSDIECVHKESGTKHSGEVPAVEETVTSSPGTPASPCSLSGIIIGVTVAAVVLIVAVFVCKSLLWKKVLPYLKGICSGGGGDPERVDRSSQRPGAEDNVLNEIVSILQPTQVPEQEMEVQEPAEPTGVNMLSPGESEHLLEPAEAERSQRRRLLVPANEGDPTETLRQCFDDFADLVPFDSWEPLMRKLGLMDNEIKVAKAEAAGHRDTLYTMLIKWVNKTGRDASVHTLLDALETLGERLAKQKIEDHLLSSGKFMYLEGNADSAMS

| Structure (SMILES) | activity [1] [%] | activity [2] [%] |
| --- | --- | --- |
| CS(=O)c1nc(-c2ccc(Br)cc2)cc(-c2ccccc2)c1C#N (stereo not drawn) | 95.7 | 97.8 |
| COc1ccc2c(n1)Sc1nc3ccccc3nc1N2 | 4.47 | 4.42 |
| N/C(=N\OC(=O)c1ccc([N+](=O)[O-])cc1Cl)c1ccccn1 | 90.2 | 87.3 |
| COc1ccc(C(=O)Nc2ccc3[nH]ncc3c2)cc1 | 78.3 | 77.1 |
| Nc1nc2ccccc2n1C(=O)c1ccccc1 | 87.9 | 85.9 |
| CCc1n[n+](CC(=O)c2ccccc2)c(N)s1 | 44.6 | 35.9 |
| O=c1cc(-c2ccccc2)oc2ccc3ccccc3c12 | 92.2 | 90.1 |
| CCCCCCCC(=O)Nc1ccc(C(=O)N/N=C/c2cccc([N+](=O)[O-])c2)cc1 | 69.3 | 75.9 |
| Cc1nn(-c2ccccc2)c(Cl)c1CN(C(=O)CCl)c1ccc(Cl)cc1 | 99.3 | 99.6 |
| CN(C)c1ccc(Sc2ccc3nc(N)nc(N)c3c2)cc1 | 62.9 | 73 |
| Cc1ccc(NC(=O)Cn2ncc(Cl)c(Cl)c2=O)cc1S(=O)(=O)N1CCCCC1 | 86.5 | 99.5 |
| O=Cc1s/c(=N\S(=O)(=O)c2ccccc2)n(CCCCl)c1Cl | 94.2 | 88.6 |
| O=C(Nc1cc(S(=O)(=O)N2CCOCC2)ccc1N1CCOCC1)c1ccc([N+](=O)[O-])s1 | 39.1 | 41.4 |
| Cc1ccsc1/C=C/c1ccc2ccccc2n1 | 42.2 | 30.9 |
| O=C(Nc1nsc(-c2ccccc2)n1)c1cccs1 | 56.6 | 56 |
| CCC(C)c1ccc2oc(-c3ccc(NC(=O)Cn4cnc5c(=O)n(C)c(=O)n(C)c54)cc3)nc2c1 (stereo not drawn) | 85.3 | 66.9 |
| Cc1ccc2c(c1)N=C(c1ccccc1)CC(C(Cl)Cl)=N2 | 29.4 | 18 |
| O=C(Nc1nc2ccccc2[nH]1)c1cc2ccccc2o1 | 87.2 | 87 |
| Oc1ccccc1C=Nc1ccccc1-c1nc2ccccc2[nH]1 | 7.4 | 1.85 |
| O=C(Nc1cc(C(F)(F)F)cc(C(F)(F)F)c1)Nc1cnn(-c2ccc([N+](=O)[O-])cc2)c1C(F)(F)F | 74.2 | 63 |
| CCOc1ccc(CN(C)C(=O)[C@H](Cc2ccccc2)NC(=O)OCc2ccccc2)cc1OC | -12.3 | 1.82 |
| CC(=O)Nc1nc2ccccc2n1CCOc1ccccc1 | 45.6 | 49.5 |
| c1ccc2oc(-c3csc(N4CCOCC4)n3)cc2c1 | 67.7 | 51.3 |
| Cc1ccc(C(=O)Nc2ncc3c(Cl)cccc3n2)cc1 | 91.5 | 89 |
